# Only some compounds are listed: those with a hit (about 18% of all), similar ones and a draw of the others.
# TDP1 cell CPT = growth inhibition of DT40 Tdp1-/-;hTDP1 cells with camptothecin (screen for TDP1 inhibitors). 420,000 compounds, 12% hits. Potency, µM (doses to about 46.2 µM), for inactives: at the highest dose activity change, negative = growth inhibition, actives largely listed as inhibitors. AID 686979. chicken DT40 Tdp1-/-;hTDP1 cells + 20 nM CPT, ATP luminescence, 48 h; note: potency is the fitted concentration of half-maximal effect; % is set by controls: 0 for no effect and ±100 for the full control effect; nearly all actives have a fitted effect of over 55% in size
#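 Chicken DT40 Tdp1-/- cells complemented with human TDP1, 400 cells/well, exposed to compounds plus 20 nM camptothecin for at least 48 h at 37 C; viability read as ATP content by CellTiter-Glo luminescence.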
# IL-1B inflam inh = blocks inflammasome-driven IL-1 beta release | THP-1 LPS/ATP IL-1B secretion, AlphaLISA, 16 h; hits give low values | activity change, % at 57.5 µM | 360,000 compounds, 4.7% hits; in the data active = activity change below about -50%; inconclusive = mostly about -30% to -49%; note: % is set by controls: 0 for no effect and ±100 for the full control effect
#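 Secreted IL-1B measured by AlphaLISA bead assay after 16 h compound exposure of THP-1 cells; compounds (final up to 57.5 uM) added 1 h before LPS (250 ng/mL) and ATP (1.25 mM) stimulation; lower signal means less secretion.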
# TDP1 block = TDP1 (human) enzyme inhibition. 350,000 compounds, 0.28% hits. Q9NUW8. recombinant TDP1, AlphaScreen DNA substrate cleavage. Potency, µM (doses to about 130 µM), for inactives: at the highest dose activity change, negative = inhibition, most hits filed as inhibitors. AID 485290; note: potency is the fitted concentration of half-maximal effect; % is set by controls: 0 for no effect and ±100 for the full control effect; nearly all actives have a fitted effect of over 40% in size
# Target sequence (Q9NUW8 whole entry, looked up): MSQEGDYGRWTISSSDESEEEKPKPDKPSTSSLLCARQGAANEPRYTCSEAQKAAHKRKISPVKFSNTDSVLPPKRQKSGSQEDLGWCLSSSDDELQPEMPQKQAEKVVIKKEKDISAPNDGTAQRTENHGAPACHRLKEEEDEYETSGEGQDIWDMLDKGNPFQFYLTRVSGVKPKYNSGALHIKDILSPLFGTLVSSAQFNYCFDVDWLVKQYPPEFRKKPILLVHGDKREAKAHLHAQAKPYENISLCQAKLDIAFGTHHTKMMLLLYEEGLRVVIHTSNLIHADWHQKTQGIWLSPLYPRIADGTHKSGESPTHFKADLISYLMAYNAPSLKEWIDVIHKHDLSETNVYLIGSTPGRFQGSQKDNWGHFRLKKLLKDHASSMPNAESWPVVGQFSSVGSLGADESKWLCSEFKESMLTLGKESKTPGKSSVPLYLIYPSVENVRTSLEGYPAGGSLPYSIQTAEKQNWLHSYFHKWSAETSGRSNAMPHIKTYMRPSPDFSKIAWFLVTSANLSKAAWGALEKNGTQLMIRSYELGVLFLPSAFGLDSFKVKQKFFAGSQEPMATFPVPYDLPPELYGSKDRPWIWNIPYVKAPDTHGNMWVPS
#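 E. coli-derived human Tdp1, 1 nM final. Cpd preinc 15 min RT; substrate 15 nM final, 5 min RT; AS bead mix 10 ug/ml final, 10 min RT. Signal loss = tyrosine-FITC cleavage. No-enzyme wells = max signal.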
# TGFb inhibitor = TGF-b pathway inhibition; HepG2 CAGA-GFP TGF-b/SMAD3 reporter, GFP fluorescence, 18 h; TGF-beta stimulated, 500 pg/mL final; Potency, µM (highest dose often 46.1 µM), for the others: at the highest dose activity, negative = inhibition, most hits filed as inhibitors; 410,000 compounds, 1.2% hits; AID 588855; note: potency is the fitted concentration of half-maximal effect; % is set by controls: 0 for no effect and ±100 for the full control effect; nearly all actives have a fitted effect of over 65% in size
#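 HEPG2 CAGA-GFP, 1000 cells/well; 2 h settle, 37 C; cpd via pin tool; TGF-b 500 pg/mL final; 18 h, 37 C; GFP imaging ex488/em500-530; %Activity normalised to -TGF-b and +DMSO controls; CRC fit, curve class.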
# TDP1 cell noCPT = qHTS for Inhibitors of human tyrosyl-DNA phosphodiesterase 1 (TDP1): qHTS in cells in absence of CPT; AID 686978, 2013; DT40 Tdp1-/- hTDP1 cells, no CPT, ATP luminescence, 48 h; Potency, µM (series often up to 46.2 µM), inactives show at the highest dose activity change, negative = growth inhibition, hits mostly inhibitors; 420,000 compounds, 15% hits; note: potency is the fitted concentration of half-maximal effect; % is set by controls: 0 for no effect and ±100 for the full control effect; nearly all actives have a fitted effect of over 55% in size
#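 Chicken DT40 Tdp1-/- cells complemented with human TDP1, screened without camptothecin (DMSO vehicle only), 400 cells/well. Compounds pin-transferred, cells incubated at 37 °C for at least 48 hr. Growth read as ATP-dependent luminescence (CellTiter-Glo, 30 min at RT).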
# HepG2 tox = counter-screen for TGF-b inhibitors: cytotoxicity in HepG2 cells; HepG2 CAGA-GFP viability, ATP luminescence, 18 h; Potency, µM (top dose mostly 46.1 µM), without a hit: top-dose activity change, negative = cytotoxicity, actives largely listed as cytotoxic; 410,000 compounds, 0.76% hits; AID 588856; note: potency is the fitted concentration of half-maximal effect
#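 HepG2 CAGA-GFP cells (1000/well, DMEM with 1% FBS) received compound, then TGF-beta at 500 pg/mL final, and were incubated 18 hours at 37 degrees C. Viability was read by CellTiter-Glo luminescence. Media-only wells were set as complete cell-killing and DMSO as no toxicity.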
# Numbers without * were called inactive; u = inconclusive; x = no result shown; [ ] = remark or other dose. Unless noted, calls come from the whole dose curve; as a rule, active = well fitted curve in the direction sought with a large enough effect; inconclusive = small, poorly fitted or top-dose-only effect, or another doubt; inactive = no such curve, though single readings can be large; an effect the other way counts as inactive or inconclusive.
SMILES,TDP1 cell CPT,IL-1B inflam inh,TDP1 block,TGFb inhibitor,TDP1 cell noCPT,HepG2 tox
O=C(Cc1ccc(Cl)cc1)Oc1cccc2cccnc12,0.291µM*,-99.8*,2.6%,u,0.82µM*,-94.6%
COc1ccc(Nc2cc(C(=O)NCCCOC(C)C)c3ccccc3n2)c(OC)c1,16.4µM*,-5.8,x,-27.9%,16.4µM*,-24.4%
CC1(C)CC(=O)C(C(=S)Nc2ccccc2)=C(NCCN2CCOCC2)C1,-14.3%,46.8,0.0%,-33.7%,1.6%,-7.1%
COc1ccc(CNc2nc(-c3ccccc3CN(C)C)nc3ccccc23)c(OC)c1,10.3µM*,x,10.9%[56.1 µM],x,7.31µM*,x
C=CCN1C(=O)c2ccc(C(=O)N3CCN(S(=O)(=O)c4ccccc4Br)CC3)cc2C1=O,-7.5%,23.4,0.0%,1.4%,-28.6%,19.9%
Cc1nn(-c2ccccc2)c(OC(=O)C(C)C)c1Sc1ccc(Cl)cc1,u,x,5.9%,x,10.3µM*,-31.7%
CC(C)Cc1nn2cc(-c3cccc(Br)c3)nc2s1,u,x,-9.3%,u,-28.3%,-16.2%
O=c1ccc2ccc(O)cc2o1,-19.6%,43.8,20.6%,3.2%,-29.7%,-14.6%
CC(=O)Oc1ccc(-c2cccc(C(=O)OCC(=O)Nc3ccccc3Oc3ccccc3)c2)cc1,-26.8%,16.1,4.2%,11.3%,18.4µM*,7.4%
CC1(C)Cc2c(C#N)c(N3CCCC3)nc(-c3ccco3)c2CO1,x,x,-1.2%,x,x,x
COc1ccc(CNC(=O)c2cc3cccc4c3n2CC(C)S4)c(OC)c1 (stereo not given),9.2µM*,x,0.0%,-20.8%,5.17µM*,-39.1%
C[C@@H]1CN([C@H](C)CO)C(=O)c2cc(Br)cnc2O[C@@H]1CN(C)C(=O)c1cccc(F)c1,2.2%,10.8,x,26.9%,-1.1%,-13.2%
CC1(C)CC(=O)C(/C=N/n2c(C(F)(F)F)nc3ccccc3c2=O)=C(O)C1,16.4µM*,26.0,7.0%,-1.3%,u,-1.9%
CCCOc1ccc(F)cc1-c1cc(C(=O)Nc2cc(OC)ccc2OC)[nH]n1,-20.5%,9.1,x,-14.9%,-10.6%,-37.7%
Cn1cc(CN2CCC(C(O)c3cccs3)CC2)c(-c2cccc(Cl)c2)n1 (stereo not given),5.0%,u,2.6%,0.8%,-19.4%,-13.1%
CCOc1ccccc1NC(=O)c1cc2c(Cl)nc3ccccc3c2s1,13.2%,x,5.8%,-20.2%,-3.4%,-2.7%
CC(C)(C)[C@H]1COC(=O)CCC/C=C/C[C@H](CC(=O)NCCO)C(=O)N1,-0.3%,12.0,-0.5%,u,13.8%,-1.3%
O=C(NCCOc1cccc2cccnc12)c1cccs1,-7.8%,-21.4,0.0%,-0.4%,-12.2%,-1.9%
NC(=O)c1c(NC(=O)C2CCCO2)sc2c1CCC2 (stereo not given),-0.1%,-26.4,5.3%,1.8%,-6.2%,10.6%
CCOC(=O)[C@H]1[C@H]2COc3ccc(Br)cc3[C@H]2N2C(=O)CN(Cc3ccc(C)cc3)C(=O)[C@@]12C,u,-58.8*,x,-21.5%,u,-3.0%
Cc1ccc(C(C)(C)C)cc1S(=O)(=O)Nc1cccc(C(=O)N2CCN(c3ccccn3)CC2)c1,29.1µM*,-9.1,x,28.2µM*,16.4µM*,-30.7%
N#Cc1cccc(NC(=O)C2SC(=Nc3ccccc3)C(C(=O)N3CCOCC3)=C2N)c1 (stereo not given),-19.0%,-13.3,6.7%,8.7%,-13.6%,3.5%
Cc1ccccc1NC(=O)c1cc2c(C)nc3ccccc3c2o1,u,-17.2,0.0%,-9.1%,23.1µM*,4.9%
CC1=C(C(=O)N2CCOCC2)CC(CC(=O)NCCc2ccccn2)C(=O)N1CCC1=CCCCC1 (stereo not given),-12.8%,-9.6,x,-0.9%,-4.1%,-18.5%
Cc1c(NC(=O)c2cc(-n3cnnc3)ccc2Cl)cccc1-c1nc2ccccc2o1,-13.3%,-10.7,-7.7%,u,u,-24.8%

# Source: PubChem BioAssay (National Center for Advancing Translational Sciences (NCATS))
